Compound activity as filed in PubChem BioAssay.
CYP2C19 inhib: human CYP2C19 inhibition; 96,000 tested, 21% active; CYP2C19 Supersomes, luciferin-H EGE luminescence, 30 min; inhibition, % at 5 µM; AID 778;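 active means CYP2C19 inhibition above a set limit at 5 µM in the primary screen, cut at about 50% in these data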;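 further: plate controls were negative control wells for no effect and 2.5 mM tranylcypromine positive control for full effect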
CYP2C19 activ: increases human CYP2C19 enzyme activity; AID 1025; P33261; 96,000 tested, under 10 active; activation factor at 5 µM; recombinant CYP2C19, luciferin-H EGE luminescence; active compounds read high; 0 = fully inhibited enzyme, 1 = untreated enzyme;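 active means activation factor of at least 2 at 5 µM in the primary screen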;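 further: 0 = wells with 2.5 mM tranylcypromine and 1 = vehicle-only wells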
PLK1 kinase inh: blocks human PLK1 kinase activity; AID 619; recombinant PLK1 kinase, TR-FRET peptide phosphorylation; 97,000 tested, 0.53% active; inhibition, % at 10 µM;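 active means inhibition of 50% or more in the single-concentration screen; inactive means inhibition below 50%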;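 further: 0% = DMSO max control and 100% = H-89 dihydrochloride min control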
CYP2C9 activ: increases human cytochrome P450 2C9 activity. P11712. recombinant CYP2C9, luciferin-H conversion, luminescence; active compounds read high; factor 1 = untreated enzyme, 0 = blocked. activation factor at 5 µM. 96,000 tested, 1.4% active. AID 1024;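 active means activation factor of 2 or more for CYP2C9 at a 5 µM dose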;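 further: 0 = sulfaphenazole-blocked wells and 1 = vehicle-only wells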
Target sequence (P11712 whole entry, looked up): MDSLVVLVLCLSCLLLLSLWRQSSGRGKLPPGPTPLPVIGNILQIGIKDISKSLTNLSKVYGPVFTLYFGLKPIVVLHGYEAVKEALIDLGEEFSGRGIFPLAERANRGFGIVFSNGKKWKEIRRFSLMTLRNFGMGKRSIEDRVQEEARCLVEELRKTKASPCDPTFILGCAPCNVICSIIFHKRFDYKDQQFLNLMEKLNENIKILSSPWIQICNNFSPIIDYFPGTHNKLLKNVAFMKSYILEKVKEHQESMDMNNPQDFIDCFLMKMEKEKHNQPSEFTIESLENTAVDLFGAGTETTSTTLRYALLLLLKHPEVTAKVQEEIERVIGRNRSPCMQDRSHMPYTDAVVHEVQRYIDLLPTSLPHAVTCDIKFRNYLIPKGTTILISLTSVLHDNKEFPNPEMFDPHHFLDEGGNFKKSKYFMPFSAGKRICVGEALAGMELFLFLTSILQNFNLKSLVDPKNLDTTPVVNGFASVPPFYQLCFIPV
Plk1 PBD FP: inhibitors of human Plk1 polo box domain binding | inhibition, %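 (tested at about 20 µM)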 | 97,000 tested, 0.13% active | Plk1 PBD phosphopeptide binding, fluorescence polarization; in the data active means inhibition above about 34%, passing the limit was not always enough
CYP2C9 inh: inhibitors of human CYP2C9; CYP2C9 Supersomes, luciferin-H conversion, luminescence; inhibition, % at 5 µM; 96,000 tested, 20% active; AID 777;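 active means blocking of liver enzyme CYP2C9 beyond about 50% at 5 µM, limit read from the data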
* = called active by the depositor; x = no result shown. Sampled rows, rich in hits. Any-hit rate of the full collection: about 28%.

SMILES	CYP2C19 inhib	CYP2C19 activ	PLK1 kinase inh	CYP2C9 activ	Plk1 PBD FP	CYP2C9 inh
CCCc1cc(=O)n2[nH]c(-c3ccc(Br)cc3)cc2n1	x	x	-0.2	x	-24.5	x
Cc1cc(NC(=O)CN2CCC(n3nnc4cc(C(F)(F)F)ccc43)CC2)no1	77.5*	0.2	20.1	0.1	-25.0	85.9*
Cc1cccc(-n2nnc(C(=O)N3CCc4ccccc4C3)c2N)c1	11.7	0.9	-0.7	3.2*	18.0	-223.1
Cc1nc2c(c(=O)n1CCC(C)C)c1nc3ccccc3nc1n2Cc1ccc2c(c1)OCO2	22.1	0.8	x	0.4	x	58.2*
Cc1c(C(=O)Nc2nnc(C(F)(F)F)s2)oc2ccccc12	-4.2	1	x	0.4	x	62.9*
Cc1noc(C)c1C(c1ccccc1)c1ccccc1	94.4*	0.1	-12.5	0.2	0.7	76.2*
Cn1c(=O)cc(OCCCC(=O)N2CCCCC2)c2ccccc21	x	x	-2.3	x	-5.5	x
O=C(Nc1ccn(Cc2ccc(Cl)cc2)n1)c1ccc2c(c1)OCO2	90.9*	0.1	1.5	0.1	-16.4	92.5*
O=C(CCC1N=C2c3ccccc3N=C(SCc3cccc(Cl)c3)N2C1=O)NCc1ccco1 (configuration not stated)	20.5	0.8	-9.9	0.3	-27.8	66.7*
CCOc1ccccc1C(=O)NC(C)c1ccc2c(c1)OCO2 (configuration not stated)	80.0*	0.2	-15.1	1.5	7.2	-45.3
Cc1cc(C)cc(N(CC(=O)NCCSc2ccccn2)S(=O)(=O)c2ccccc2)c1	49.4	0.5	-9.7	0.4	-12.0	64.2*
CC(=O)Nc1ccc(OCC(O)CN2CCN(c3cccc(Cl)c3)CC2)cc1 (configuration not stated)	33.5	0.7	-8.5	0.4	-3.2	55.7*
CSc1nc2ccccc2cc1/C=C(\C#N)c1cccc(Cl)c1	-6.9	1.1	-15.0	1.1	15.5	-8.9
COc1ccc(CCNC(=O)CCNS(=O)(=O)c2cccc3nonc23)cc1OC	72.5*	0.3	-1.8	0.8	14.8	17.7
CCN(C(=O)CSc1ncccc1C(=O)OC(C)C)c1cccc(C)c1	53.1*	0.5	-5.5	0.6	5.8	43.5
CC1(C)Cc2ccccc2-c2nnc(-c3ccccn3)n21	-13.1	1.1	1.3	0.9	-9.5	14.1
O=S(=O)(NC1CC1)c1ccc(S(=O)(=O)N2CCCC3(CCCCC3)C2)cc1	26.1	0.7	-6.5	0.5	12.3	48.9
O=C(NCc1ccco1)c1csc2c1CCCCC2	43.0	0.6	x	4.2*	x	-316.8
COC(=O)c1sccc1NC(=O)c1ccc(Br)s1	1.2	1	-7.8	1	-10.7	-4.3
COC(=O)c1ccccc1N1C(=O)C2C(C1=O)[C@H]1C=C[C@@H]2C1 (some centres not stated)	25.1	0.7	-18.5	0.9	27.9	14.8
COc1cccc(C2CC(c3ccccc3C)n3nc(N)nc3N2)c1 (configuration not stated)	36.5	0.6	x	0.9	x	6.2
COC(=O)c1cccc(S(=O)(=O)N2CCOCC2)c1	4.1	1	4.2	0.9	24.7	6.6
CC(NS(=O)(=O)c1ccc(Cl)cc1)C(=O)NCc1ccco1 (configuration not stated)	65.8*	0.3	0.8	0.7	-16.4	30.8
COCCCNC(=O)c1ccc(NS(C)(=O)=O)cc1	0.5	1	-13.0	0.9	-3.9	8.4
COc1ccc(S(=O)(=O)N2CCC(C(=O)Nc3ccccc3C)CC2)c2cccnc12	63.4*	0.4	-7.2	0.7	-13.7	32.3
SMILES	CYP2C19 inhib	CYP2C19 activ	PLK1 kinase inh	CYP2C9 activ	Plk1 PBD FP	CYP2C9 inh
O=C(c1cnsn1)N1CCN(c2ccccn2)CC1	27.4	0.7	-7.2	1.7	-8.2	-65.3
CCc1cc(C(=O)Nc2ccccc2)cs1	76.3*	0.2	x	0.5	x	48.1
COc1cc2c(C(=O)NCc3ccc(C)o3)cn(CC(C)C)c(=O)c2cc1OC	7.9	0.9	-6.1	0.9	-6.5	10.6
CC(=O)/C(=N/Nc1ccccc1C)N1CCOCC1	17.4	0.8	-5.1	1	4.2	-3.0
CCOC(=O)CNS(=O)(=O)c1cc(-c2n[nH]c(=O)c3ccccc23)ccc1C	50.2*	0.5	3.1	0.4	-19.8	64.8*
Cc1cnc(C(=O)Nc2ccc(C(=O)N3CCCCC3)cc2)cn1	26.8	0.7	-11.4	1	1.3	-0.5
Cc1cc(NC(=O)c2cc(C(C)C)on2)nn1Cc1ccc(Cl)cc1	65.0*	0.3	-9.0	0.6	-6.5	40.2
CCCN1C(=O)c2ccc(C(=O)NC3CCCCC3)cc2C1=O	-2.3	1	0.4	0.9	7.9	10.7
O=C1NC(Nc2ccccn2)(C(F)(F)F)C(=O)N1c1ccc(F)cc1 (configuration not stated)	8.8	0.9	-16.0	1.1	14.3	-6.8
COC(=O)c1nnn(CC(=O)Nc2cccc(Cl)c2)c1C(=O)OC	79.1*	0.2	-5.9	0.3	3.0	70.5*
O=[N+]([O-])c1ccc(O)c(NC(=S)Nc2ccccc2)c1	55.9*	0.4	-6.4	0.1	-10.5	91.4*
COC(=O)c1ccccc1OCC(=O)N1CCN(c2ccc(OC)cc2)CC1	19.3	0.8	-6.4	0.9	-4.3	12.3
COc1nc(NC(C)(C)C)nc(Oc2ccc(=O)n(-c3ccccc3)n2)n1	42.1	0.6	-8.8	0.4	-1.0	55.5*
Cc1cccn2cc(-c3ccc(F)cc3)nc12	67.0*	0.3	-9.6	0.6	-5.7	38.1
CCOc1ccc(NC(=O)C2CCN(C(=O)NC3CCCCC3)CC2)cc1	x	x	52.0*	x	-7.0	x
COC(=O)c1ccc(-c2ccco2)n1Cc1cccc(C)c1	59.6*	0.4	1.4	0.2	-0.1	81.1*
O=C(NCC1CCCO1)C1CCCCN1S(=O)(=O)c1ccc(F)cc1 (configuration not stated)	1.6	1	x	1.1	x	-5.9
COc1ccccc1NC(=O)CN1CCN(Cc2ccccc2)CC1	71.5*	0.3	-2.2	0.6	-16.7	35.7
O=P(c1ccccc1)(c1ccccc1)C(c1ccco1)N1CCOCC1 (configuration not stated)	10.9	0.9	-7.3	1	37.5	3.2
COc1ccc(/C=C2\N=C(SC)N(C)C2=O)cc1	52.1*	0.5	-11.5	0.6	26.1	38.9
